Source: publication PMC5540273 (PLoS ONE, 2017)

Key:
Conditions in all cases: concentration: 1 μM, replicates: in singlicate; n = 1
HASPIN = system: T1, HASPIN
T1 construct: gene GSG2

HCK = system: HCK
HIPK1 = system: HIPK1
HIPK2 = system: HIPK2
HIPK3 = system: HIPK3
HIPK4 = system: HIPK4
HPK1 = system: HPK1
HUNK = system: HUNK
ICK = system: ICK
IGF1R = system: IGF1R
IKK-alpha = system: T2, IKK-alpha
T2 construct: gene CHUK

IKK-beta = system: T3, IKK-beta
T3 construct: gene IKBKB

IKK-epsilon = system: T4, IKK-epsilon
T4 construct: gene IKBKE

INSRR = system: INSRR
INSR = system: INSR
IRAK1 = system: IRAK1
IRAK3 = system: IRAK3
IRAK4 = system: IRAK4
ITK = system: ITK
[1] = system: JAK1(JH1domain-catalytic)
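Further: KINOMEscan kinase panel screen.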

| SMILES | %Inh (HASPIN) | %Inh (HCK) | %Inh (HIPK1) | %Inh (HIPK2) | %Inh (HIPK3) | %Inh (HIPK4) | %Inh (HPK1) | %Inh (HUNK) | %Inh (ICK) | %Inh (IGF1R) | %Inh (IKK-alpha) | %Inh (IKK-beta) | %Inh (IKK-epsilon) | %Inh (INSRR) | %Inh (INSR) | %Inh (IRAK1) | %Inh (IRAK3) | %Inh (IRAK4) | %Inh (ITK) | %Inh [1] |
| --- | --- | --- | --- | --- | --- | --- | --- | --- | --- | --- | --- | --- | --- | --- | --- | --- | --- | --- | --- | --- |
| Cl.c1ccc(-c2ccc3c(Nc4ccc5[nH]ncc5c4)ccnc3c2)nc1 [GW440137] | 6% | 16% | 62% | 47% | 51% | 0% | 23% | 9% | 0% | 12% | 10% | 15% | 17% | 0% | 15% | 18% | 26% | 12% | 7% | 26% |
| CCCCc1nn2ncccc2c1-c1ccnc(Nc2ccc(N3CCN(C)CC3)cc2)n1 [GW684941] | 25% | 73% | 24% | 0% | 32% | 71% | 61% | 0% | 17% | 16% | 41% | 23% | 16% | 21% | 36% | 94.9% | 79% | 43% | 5% | 0% |
| COc1cc(Nc2nccc(-c3c(-c4cccc(NC(=O)c5c(F)cccc5F)c4)nn4ccccc34)n2)cc(OC)c1OC [GSK323521] | 0% | 0% | 12% | 0% | 16% | 14% | 50% | 24% | 0% | 32% | 0% | 25% | 65% | 13% | 13% | 10% | 22% | 0% | 13% | 5% |
| CC(=O)N1CCN(c2ccc(Nc3nccc(-c4sc(C(C)C)nc4-c4cccc(NS(=O)(=O)c5cccc(Cl)c5)c4)n3)cn2)CC1 [GSK1660437] | 0% | 83% | 40% | 5% | 35% | 82% | 36% | 0% | 0% | 0% | 0% | 0% | 20% | 25% | 8% | 0% | 0% | 0% | 20% | 0% |
| COc1cccc(C2=C(Nc3ccc(Cl)c(C(=O)O)c3)C(=O)NC2=O)c1 [SB-390769] | 0% | 0% | 7% | 0% | 11% | 0% | 55% | 0% | 10% | 26% | 100% | 100% | 91.1% | 8% | 100% | 48% | 0% | 31% | 14% | 100% |
| Nc1ncnc2c1nc(-c1ccccc1)n2-c1ccccc1 [SKF-97293] | 38% | 27% | 7% | 16% | 35% | 9% | 21% | 0% | 19% | 12% | 50% | 44% | 12% | 16% | 7% | 39% | 40% | 10% | 8% | 0% |
| COc1cccc(C(=O)Nc2cccc(Oc3ccc4nc(NC(=O)C5CC5)cn4n3)c2)c1 | 0% | 98.1% | 37% | 0% | 0% | 15% | 42% | 12% | 0% | 0% | 0% | 2% | 0% | 0% | 0% | 0% | 37% | 0% | 20% | 15% |
| CN1CCN(CCCNc2nccc(-c3c(-c4ccc(F)cc4)nn4cc(C(F)(F)F)ccc34)n2)CC1 [GW621581] | 0% | 14% | 0% | 2% | 0% | 0% | 30% | 0% | 0% | 0% | 35% | 23% | 0% | 0% | 0% | 0% | 0% | 7% | 0% | 0% |
| COCCOCCOc1cc2ncc3c4ccc(C#N)cc4[nH]c3c2cc1OC | 18% | 4% | 90.3% | 87% | 87% | 32% | 7% | 0% | 41% | 2% | 30% | 30% | 60% | 0% | 0% | 96% | 75% | 99.9% | 39% | 0% |
| Cc1ccc(F)c(C(=O)Nc2cccc(-c3nn4ccccc4c3-c3ccnc(Nc4cccc(F)c4)n3)c2)c1F [GSK361061] | 1% | 94.4% | 0% | 0% | 14% | 57% | 21% | 11% | 0% | 41% | 0% | 0% | 22% | 26% | 25% | 0% | 17% | 3% | 43% | 9% |
| FC(F)(F)c1ccc(/C=C/c2cncnc2Nc2ccc3[nH]c(Cc4ccccc4)nc3c2)cc1 [GW709199] | 12% | 14% | 21% | 0% | 0% | 13% | 12% | 55% | 0% | 0% | 0% | 0% | 0% | 0% | 0% | 2% | 3% | 0% | 6% | 10% |
| Clc1ccc(-c2nn3ncccc3c2-c2ccnc(Nc3ccc4c(c3)OCCO4)n2)cc1 [GW829116] | 0% | 54% | 14% | 0% | 0% | 0% | 0% | 50% | 0% | 0% | 0% | 0% | 17% | 0% | 0% | 0% | 0% | 0% | 0% | 0% |
| O=C(NC1CCN(c2ccnc(Nc3ccc(F)cc3)n2)C1)c1cc2ccccc2s1 (stereo not shown) [GSK1379716] | 12% | 0% | 0% | 0% | 8% | 0% | 54% | 10% | 0% | 13% | 21% | 0% | 15% | 0% | 70% | 32% | 11% | 17% | 21% | 29% |
| Cn1cc(-c2ccc3c(c2)CCN3C(=O)Cc2cccc(F)c2)c2c(N)ncnc21 [GSK2603358] | 0% | 13% | 0% | 0% | 8% | 0% | 57% | 13% | 0% | 23% | 15% | 43% | 76% | 0% | 0% | 41% | 0% | 22% | 11% | 18% |
| COc1cc(Nc2ncc3c(C)nc(-c4cc5ccccc5[nH]4)n3n2)cc(OC)c1OC [GW869516] | 0% | 16% | 79% | 0% | 0% | 17% | 2% | 0% | 0% | 0% | 0% | 0% | 0% | 53% | 4% | 2% | 20% | 0% | 43% | 0% |
| c1ccc(Oc2ccc(Nc3ccnc4cc(-c5ccc(CNCCN6CCOCC6)o5)ccc34)cc2)nc1 [GW567145] | 43% | 76% | 0% | 0% | 10% | 0% | 15% | 12% | 0% | 0% | 28% | 0% | 27% | 0% | 11% | 20% | 0% | 0% | 0% | 5% |
| Cl.Cl.NCC(NC(=O)c1cc(-c2ccccc2)c(-c2ccnc3[nH]ccc23)s1)c1ccccc1 (stereo not shown) [GSK1321561] | 90.3% | 0% | 18% | 28% | 47% | 50% | 68% | 11% | 3% | 0% | 1% | 3% | 0% | 0% | 12% | 40% | 15% | 0% | 11% | 29% |
| Fc1ccc(-c2ncn(C3CCNCC3)c2-c2ccnc(Oc3ccc(-c4ccccc4)cc3)n2)cc1 [SB-245391] | 24% | 31% | 5% | 0% | 31% | 27% | 29% | 38% | 25% | 48% | 32% | 32% | 0% | 37% | 22% | 11% | 0% | 0% | 0% | 10% |
| Nc1n[nH]c2cnc(-c3ccccc3)cc12 [SB-642124] | 68% | 0% | 64% | 78% | 88% | 7% | 58% | 0% | 26% | 0% | 55% | 64% | 13% | 100% | 0% | 49% | 3% | 32% | 13% | 37% |
| CCn1c(-c2nonc2N)nc2c(C#CC(C)(C)O)nc(OC[C@H](N)c3ccccc3)cc21 [GSK943949] | 22% | 0% | 21% | 0% | 14% | 0% | 30% | 3% | 0% | 0% | 0% | 0% | 13% | 0% | 0% | 0% | 0% | 8% | 0% | 19% |
